Laboratory results: publication PMC5540273 (PLoS ONE, 2017)

What was measured:
Details in all cases: concentration: 1 μM, replicates: in singlicate; n = 1
EPHA2 = test system: EPHA2
EPHA3 = test system: EPHA3
EPHA4 = test system: EPHA4
EPHA5 = test system: EPHA5
EPHA6 = test system: EPHA6
EPHA7 = test system: EPHA7
EPHA8 = test system: EPHA8
EPHB1 = test system: EPHB1
EPHB2 = test system: EPHB2
EPHB3 = test system: EPHB3
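Further: KINOMEscan kinase panel screen.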

| SMILES | %Inh (EPHA2) | %Inh (EPHA3) | %Inh (EPHA4) | %Inh (EPHA5) | %Inh (EPHA6) | %Inh (EPHA7) | %Inh (EPHA8) | %Inh (EPHB1) | %Inh (EPHB2) | %Inh (EPHB3) |
| --- | --- | --- | --- | --- | --- | --- | --- | --- | --- | --- |
| CCn1c(-c2c(N)noc2C)nc2cnccc21 [SB-737856] | 15% | 0% | 29% | 7% | 21% | 14% | 33% | 12% | 0% | 26% |
| COc1ccc(Nc2nccc(-c3ccc(NC(=O)c4cc5cc(F)ccc5[nH]4)cc3)n2)cc1 [GSK1229496] | 1% | 1% | 0% | 0% | 0% | 0% | 10% | 3% | 0% | 0% |
| COc1ccc(Nc2nccc(N3CCC(NC(=O)C(C)c4ccc(Cl)cc4)CC3)n2)cc1 (stereo not shown) [GSK1379812] | 7% | 5% | 0% | 0% | 0% | 0% | 9% | 34% | 71% | 1% |
| Cc1nccc(-c2c(-c3ccc(F)cc3)ncn2CCCN2CCOCC2)n1.Cl [SB-282975] | 16% | 0% | 4% | 10% | 8% | 9% | 10% | 15% | 15% | 3% |
| CS(=O)(=O)CCNCc1nc(-c2ccc3ncnc(Nc4ccc(OCc5ccccc5)c(Cl)c4)c3c2)cs1.Cl [GW582764] | 10% | 0% | 0% | 0% | 7% | 0% | 8% | 0% | 0% | 11% |
| Cc1cnc(N)c(/C=C/c2cncc(C(=O)NCCc3ccc(Cl)cc3Cl)c2)c1.Cl [GSK190937] | 8% | 16% | 6% | 0% | 0% | 6% | 10% | 5% | 0% | 6% |
| Cc1c(Cn2c3ccccc3n3c(=O)cc(N4CCOCC4)nc23)cccc1C(F)(F)F [GSK2306394] | 0% | 0% | 0% | 0% | 0% | 7% | 13% | 22% | 0% | 0% |
| CNCc1ccc2nc(NC(=O)c3ccc(C(C)(C)C)cc3)cn2c1 | 3% | 0% | 0% | 3% | 0% | 0% | 0% | 0% | 5% | 0% |
| O=C(Nc1n[nH]c2nc(-c3cccs3)c(Br)cc12)C1CC1 [SB-735297] | 0% | 0% | 1% | 0% | 17% | 0% | 8% | 0% | 0% | 0% |
| COc1nccc(-c2c(-c3ccc(F)cc3)ncn2CCCN2CCOCC2)n1 [SB-282852] | 0% | 10% | 0% | 0% | 0% | 0% | 0% | 0% | 0% | 0% |
| Fc1ccc(-c2nc3n(c2-c2ccncc2)CCS3)cc1 [GI98581] | 12% | 0% | 0% | 10% | 19% | 4% | 11% | 9% | 15% | 19% |
| Cn1cncc1-c1cc2c(Nc3ccc(OCc4ccccc4)cc3)ncnc2cn1 [GW281179] | 13% | 0% | 6% | 0% | 14% | 9% | 11% | 21% | 0% | 25% |
| O=C(Nc1n[nH]c2nc(-c3cccs3)c(Br)cc12)C1CCCC1 [SB-743341] | 0% | 0% | 6% | 13% | 27% | 8% | 1% | 0% | 4% | 35% |
| CNc1cc(-c2ccc3c(N)n[nH]c3c2)nc(N)n1 [GSK2224810] | 0% | 27% | 0% | 0% | 0% | 0% | 0% | 23% | 0% | 4% |
| O=C1NC(=O)C(c2ccc(Cl)cc2)=C1Nc1ccc(O)cc1 [SB-340867] | 0% | 0% | 3% | 0% | 12% | 0% | 6% | 0% | 0% | 0% |
| O=C(Nc1n[nH]c2cc(-c3ccsc3)ccc12)C1CC1 [SB-732932] | 0% | 13% | 0% | 3% | 6% | 0% | 0% | 0% | 0% | 7% |
| COc1ccc(Nc2nccc(NCCNC(=O)Nc3cc(C)ccc3C)n2)cc1 [GSK1379899] | 0% | 0% | 17% | 0% | 14% | 3% | 6% | 16% | 0% | 17% |

| SMILES | %Inh (EPHA2) | %Inh (EPHA3) | %Inh (EPHA4) | %Inh (EPHA5) | %Inh (EPHA6) | %Inh (EPHA7) | %Inh (EPHA8) | %Inh (EPHB1) | %Inh (EPHB2) | %Inh (EPHB3) |
| --- | --- | --- | --- | --- | --- | --- | --- | --- | --- | --- |
| CC(C)c1ccc(O)cc1Nc1ccnc2ccc(C(F)(F)F)cc12 [GW482059] | 0% | 0% | 19% | 0% | 20% | 0% | 3% | 9% | 0% | 13% |
| CCCCc1nn2ncccc2c1-c1ccnc(NC2CC2)n1 [GW684374] | 0% | 0% | 0% | 0% | 0% | 0% | 9% | 13% | 0% | 0% |
| COc1cccc(CNC(=O)NC2CCN(c3ccnc(Nc4ccc(F)cc4)n3)C2)c1 (stereo not shown) [GSK1379723] | 2% | 0% | 0% | 0% | 0% | 1% | 15% | 0% | 0% | 5% |
| Nc1cccc(-c2ccc3c(N)n[nH]c3c2)n1 [GSK2192730] | 0% | 4% | 5% | 0% | 0% | 8% | 8% | 9% | 0% | 1% |
| CC[C@@H]1CO[C@H](C(=O)Nc2ccccc2)CN1c1cc(-c2ccc3c(N)n[nH]c3c2)nc(NC)n1 [GSK2376236] | 21% | 13% | 6% | 0% | 9% | 2% | 9% | 8% | 14% | 16% |
| O=C(Nc1n[nH]c2nc(-c3ccco3)c(Br)cc12)C1CCN(Cc2ccccc2)C1.O=C(O)[C@H](O)[C@@H](O)C(=O)O (stereo not shown) [SB-742034] | 0% | 16% | 1% | 6% | 0% | 7% | 0% | 7% | 17% | 11% |
| CC(C)c1cc(-c2ccc3c(N)n[nH]c3c2)nc(N)n1 [GSK2250882] | 17% | 11% | 16% | 0% | 17% | 3% | 8% | 17% | 0% | 29% |
| O=c1cc(N2CCOCC2)nc2n(Cc3ccccc3F)ccn12 [GSK2297428] | 21% | 0% | 5% | 0% | 0% | 3% | 9% | 5% | 0% | 7% |
| Cc1ccccc1-c1cc(-c2c[nH]nc2-c2ccccn2)ccn1 [GW680061] | 10% | 0% | 11% | 0% | 11% | 14% | 22% | 0% | 15% | 9% |
| O=C1NC(=O)C(c2ccc(Cl)cc2)=C1Nc1cccc(Cl)c1 [SB-317651] | 8% | 0% | 0% | 1% | 0% | 0% | 0% | 0% | 20% | 0% |
| COc1cccc(C2=C(Nc3cc(Cl)c(O)c(Cl)c3)C(=O)NC2=O)c1 [SB-390767] | 19% | 0% | 28% | 0% | 30% | 9% | 17% | 11% | 0% | 26% |
| c1ccc(-c2ccnc3[nH]ccc23)cc1 [SB-693578] | 0% | 0% | 12% | 0% | 0% | 18% | 26% | 13% | 0% | 4% |
| CC(=O)c1c(C)c2cnc(Nc3ccc(N4CCNCC4)cn3)nc2n(C2CCCC2)c1=O | 16% | 0% | 0% | 0% | 0% | 0% | 0% | 0% | 0% | 3% |
| Cc1c(Cn2c(C)c(C)n3c(=O)cc(N4CCOCC4)nc23)cccc1C(F)(F)F [GSK2328680] | 17% | 0% | 1% | 0% | 0% | 4% | 7% | 0% | 0% | 2% |
| Cn1cncc1C(=O)NC1CCN(c2ccnc(Nc3ccc(F)cc3)n2)C1 (stereo not shown) [GSK1379717] | 0% | 0% | 0% | 0% | 0% | 3% | 4% | 7% | 0% | 0% |
| COC(=O)C(NC(=O)NC1CCN(c2ccnc(Nc3ccc(F)cc3)n2)C1)c1ccccc1 (stereo not shown) [GSK1379712] | 0% | 0% | 3% | 0% | 2% | 0% | 10% | 10% | 11% | 1% |
| Cc1cccc2c(-c3ccncn3)c(-c3ccc(F)cc3)nn12 [GW515532] | 0% | 0% | 2% | 0% | 21% | 0% | 13% | 1% | 0% | 2% |
